Results on 63 molecules are retold here after PubChem BioAssay AID493027 (The Scripps Research Institute Molecular Screening Center, 2011).

Structures are written as SMILES. Screen size: about 2,000 compounds; about 45 (2%) were called active. For the sample, actives were picked, then their nearest neighbours and some compounds at random. Unmarked numbers belong to inactive results.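 Rule for the calls: active = inhibition above the screen-wide mean inhibition plus 3 SD (cut at about 44% in these data); inactive = the rest.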

This test deals with Perilipin-1 (Homo sapiens) + 1-acylglycerol-3-phosphate O-acyltransferase ABHD5 (Homo sapiens) (UniProt O60240+Q8WTS1). Description: blockers of ABHD5 binding to perilipin-1 – cell lysate, split luciferase complementation, luminescence, NIH validation set, pilot screen (AID 493027).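 Note: 0% = DMSO wells with the 100% control not disclosed.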 Particulars: split G. princeps luciferase complementation, 4 h; at 7.9 µM, stronger effect = higher value.
Perilipin-1 (Homo sapiens) + 1-acylglycerol-3-phosphate O-acyltransferase ABHD5 (Homo sapiens), sequence (O60240 whole entry, looked up): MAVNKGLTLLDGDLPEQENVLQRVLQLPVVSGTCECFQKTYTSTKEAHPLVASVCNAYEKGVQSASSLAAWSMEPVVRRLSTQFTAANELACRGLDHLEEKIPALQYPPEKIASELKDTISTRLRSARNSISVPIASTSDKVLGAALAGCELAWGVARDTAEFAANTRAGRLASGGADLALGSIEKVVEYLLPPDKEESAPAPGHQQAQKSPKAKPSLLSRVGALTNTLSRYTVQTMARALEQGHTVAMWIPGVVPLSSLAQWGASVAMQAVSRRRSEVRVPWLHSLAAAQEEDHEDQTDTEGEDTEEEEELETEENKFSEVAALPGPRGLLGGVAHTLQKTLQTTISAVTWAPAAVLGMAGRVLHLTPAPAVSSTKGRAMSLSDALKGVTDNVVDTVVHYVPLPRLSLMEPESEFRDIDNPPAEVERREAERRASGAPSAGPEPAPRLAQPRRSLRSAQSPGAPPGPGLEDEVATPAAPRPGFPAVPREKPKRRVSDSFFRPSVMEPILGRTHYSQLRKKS
Perilipin-1 (Homo sapiens) + 1-acylglycerol-3-phosphate O-acyltransferase ABHD5 (Homo sapiens), sequence (Q8WTS1 whole entry, looked up): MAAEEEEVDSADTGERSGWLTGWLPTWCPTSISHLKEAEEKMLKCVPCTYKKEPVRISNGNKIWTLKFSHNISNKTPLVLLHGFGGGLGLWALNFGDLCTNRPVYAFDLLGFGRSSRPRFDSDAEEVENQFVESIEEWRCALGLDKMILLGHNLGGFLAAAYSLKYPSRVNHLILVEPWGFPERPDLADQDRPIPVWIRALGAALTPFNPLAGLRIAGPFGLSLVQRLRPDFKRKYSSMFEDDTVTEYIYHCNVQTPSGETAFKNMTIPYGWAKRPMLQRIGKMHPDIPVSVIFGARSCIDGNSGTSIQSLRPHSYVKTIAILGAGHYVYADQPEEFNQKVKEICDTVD
What is called inhibition is the drop in the measured response relative to a control, in per cent. Consider `Cc1ccc(C2=NOC(=O)/C2=C\C=C\c2ccccc2)cc1`, for which the inhibition was 95.6% (active).

With `CN=C1c2cc3cc(OC)ccc3n2CCN1C`, the inhibition is 3.44%.

In the case of `CN(C)CCCN1c2ccccc2Sc2ccccc21`, the inhibition is -3.33%. Regarding `COC(=O)c1cc(COc2ccc3ccc(=O)oc3c2)c(C)o1`, the inhibition is -9.09%.

As to `CC(=O)NCCCCCCNC(C)=O`, the inhibition was 3.05%. On to `COc1cccc2cc(-c3ccccc3)c(=O)oc12`, for which the inhibition was -3.48%. Take `S=C(NCc1ccccc1)NCc1cccc(CNC(=S)NCc2ccccc2)c1`: the inhibition is 4.65%. For the molecule `O=C(Nc1ccc(Cl)cn1)Nc1ccccc1Cl`, the inhibition is -3.38%. In the case of `Cc1ccc(S(=O)(=O)N[C@@H](C)C(=O)N2CCC(C(=O)N3CCC[C@H]3C(=O)O)CC2)cc1`, the inhibition is -8.3%.

Consider `O=c1c2ccccc2nnn1Cc1cccc2ccccc12`, for which the inhibition was 7.22%. On to `COc1cc(=O)n(C)c2ccccc12`, for which the inhibition is -0.74%. The result for `O=C(Cc1ccccc1)NCC(=O)OCC(=O)c1ccccc1Cl` reads -13.7%; that for `Cc1ccc2[nH]c3c(c2c1)CCNC3=O`, -4.86%. With `OCCC1CN(Cc2nc(-c3ccccc3)cs2)CCN1Cc1ccc(F)cc1` (stereo not drawn), the inhibition is -1.6%. For `COc1ccc2c(c1)C=CC1(O2)N(CCO)c2ccccc2C1(C)C` (stereo not drawn) the value was 45.5% (active); for `Cn1cc(/C=C/C(=O)c2ccccc2)c2ccccc21`, 13.9%; for `O=C(/C=C/c1ccccc1)NC(=O)c1ccccc1O`, 4.79%. Turning to `COc1ccc(CCNC(=O)c2c(O)c3c([nH]c2=O)CCCC3)cc1`, the inhibition was 3.26%. With `O=C(O)c1cc(-c2ccccc2)nc2ccccc12`, the inhibition is -6.78%.

Consider `CC(=O)N(CCC(Cc1ccccc1)c1ccco1)Cc1ccco1` (stereo not drawn), for which the inhibition was 40.8%. For `COc1cc2c3c(c1)C1(C(=O)N3C(C)(C)C=C2C)C(C#N)=C(N)Oc2cc(C)oc(=O)c21` (stereo not drawn) the value was -0.82%. As to `CCOc1cc2c3c(c1)C(C)=CC(C)(C)N3C(=O)C2=O`, the inhibition was 43.5% (active).

With `c1ccc2c3c(c(CN4CCCCC4)cc2c1)COC3`, the inhibition was -4.68%.

Consider `CC(C)(C)OC(=O)N1CC(O)CC1C(=O)OCC(=O)c1ccc(Cl)cc1` (stereo not drawn), for which the inhibition was -9.04%. For `COc1ccc(NC(=O)C2CCCN2C(=O)OC(C)(C)C)cc1` (stereo not drawn), the inhibition was -11.3%.

For the molecule `COC(=O)c1ccc2c(c1)C(=O)/C(=C/c1ccc(O)cc1)O2`, the inhibition is 7.53%. `CCOC(=O)N1CCN(Cc2nc(Cc3cccc(F)c3)no2)CC1`: the inhibition is -1.53%. For the molecule `O=C(c1ccco1)N(CCC(c1ccccc1)c1ccco1)Cc1ccco1` (stereo not drawn), the inhibition was 56.6% (active). For the molecule `COc1ccc(OC)c(-n2c(Cn3c(-c4ccccn4)nc4ccccc43)n[nH]c2=S)c1`, the inhibition was -10.2%. Regarding `Cc1ccc2c(c1)C(O)(CC(=O)/C=C/C=C/c1ccccc1)C(=O)N2` (stereo not drawn), the inhibition is 16.4%. For `COCCCN1C(=O)/C(=C\c2cccs2)C(C(=O)OC)=C1C`, the inhibition was 3.99%. Take `COc1ccc(/C=C\C(=O)c2c(O)ccc3c(C)cc(=O)oc23)cc1OC`: the inhibition is 62.7% (active).

As for `COc1ccc(C2C(=O)c3ccccc3C2=O)cc1`, the inhibition was -2.92%. As to `COc1ccc(CCNC(=O)c2ccc(Cl)cc2)cc1OC`, the inhibition is -5.87%. In the case of `COc1ccc2[nH]c(C)c(CN3CCC(C)CC3)c(=O)c2c1`, the inhibition is -4.96%. On to `O=c1cc(CN2CCN(c3cccc(Cl)c3)CC2)c2cc(O)c(-c3ccccc3)cc2o1`, for which the inhibition is 1.13%.

On to `COc1cc(NC(=S)NN2CCN(C)CC2)cc(OC)c1OC`, for which the inhibition is -10%. For `CC(=O)/C=C/c1ccc(C)o1` the value was 18.2%.

Take `CC1=CC(=O)c2ccccc2C1=O`: the inhibition is 44.4% (active). Regarding `Cn1c(=S)n(C)c2ccccc21`, the inhibition was -7.95%.

Regarding `Nc1cc(-c2ccncc2)c[nH]c1=O`, the inhibition was 49% (active). Consider `Cc1nc(C(=O)Nc2ccccc2Cl)cc2c1[nH]c1ccccc12`, for which the inhibition was -0.62%.

Consider `CC(C)[N+]1(C)[C@@H]2CC[C@H]1CC(OC(=O)C(CO)c1ccccc1)C2` (stereo partly drawn), for which the inhibition is -5.55%. Take `Cn1cc(CN2CCCC(CO)(Cc3cccc(Cl)c3)C2)cn1` (stereo not drawn): the inhibition was -10.7%. Consider `CC1(C)c2ccccc2N2CC(=O)NC21/C=C/c1ccco1` (stereo not drawn), for which the inhibition is 47.4% (active). `O=C(O)CCn1cnc2ccccc2c1=O`: the inhibition was 3.53%. On to `COc1ccc(C(=O)N2c3cc4c(cc3C(C)=CC2(C)C)OCO4)cc1`, for which the inhibition is -4.62%. The result for `COc1ccc2c(c1O)Cc1ccccc1C2=O` reads 12%; that for `O=C1c2ccccc2C2(c3ccccc3)NCCN12` (stereo not drawn), 0.96%; that for `O=C1C(Cc2ccccc2)NC(=S)N1c1ccccc1` (stereo not drawn), -13.4%. In the case of `COc1cccc2c(=O)c3ccccc3oc12`, the inhibition is -14.7%. In the case of `C=CCc1ccc(OCC(O)COc2ccc(CC=C)cc2OC)c(OC)c1`, the inhibition was -1.62%. Regarding `COc1ccc(CN(CCC(c2ccccc2)c2ccc(OC(C)C)cc2)C(=O)CCl)cc1OC` (stereo not drawn), the inhibition was 64.4% (active).

Consider `COc1ccc(/C=C2\CCc3ccccc3C2=O)c(OC)c1OC`, for which the inhibition was -0.86%. For `CC1(C)CC(CC(=O)Nc2nccs2)(c2ccccc2)CCO1` (stereo not drawn), the inhibition is -1.2%.

On to `O=c1c(-c2ccc3c(c2)OCCO3)coc2cc(OC3OC(CO)C(O)C(O)C3O)ccc12` (stereo not drawn), for which the inhibition was -4.41%. Consider `CCN1/C(=C/C=C/C=C/c2sc3ccccc3[n+]2CC)Sc2ccccc21`, for which the inhibition is 52.7% (active). For `O=C1NC2(Nc3ccccc31)C(=O)Nc1ccc(Br)cc12` (stereo not drawn) the value was 0.88%; for `CC(C)=CCC/C(C)=C/CC/C(C)=C/CC/C(C)=C/CC1=C(C)C(=O)c2ccccc2C1=O`, 18.4%; for `COc1ccc(C=O)c(OC)c1`, 0.71%. As for `CCCCNC(=O)NS(=O)(=O)c1ccc(C)cc1`, the inhibition was -10.7%. For `COc1ccc(C(=O)Nc2ccc(OC)c([N+](=O)[O-])c2)cc1Br` the value was 0.74%; for `CC1(C)CC(C(CC(=O)N2CCCC2)Cc2ccccc2)CCO1` (stereo not drawn), -12.5%.
